Data published in PubChem BioAssay (NCI).
“And” between values parts separate entries of the source, which are not always exact repeats. Identical values can stand only once. This is part of a sample that, as a whole, favours compounds with a hit. Of some 79,000 tested, about 15% had one in any assay. Where a structure was tested more than once in an assay, its records may differ in their call. The source made the active and inactive calls. Cut-off read from the data, not from the text of the source: active = growth inhibition above about 70%; inactive = the rest.

How the values were obtained:
[1] = NCI Yeast Anticancer Drug Screen. Data for the wt1 strain (AID 149);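 note: 0% = growth of vehicle-treated wt1 cultures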; details: S. cerevisiae wt1 strain (SPY 50644) growth inhibition, stronger effect = higher value
Procedure, shortened: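 wt1 strain grown with compound or vehicle; inhibition taken from the growth difference.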

[2] = NCI Yeast Anticancer Drug Screen. Data for the rad50EPP+ strain (AID 151);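 note: 0% = growth of vehicle-treated control cultures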; details: S. cerevisiae rad50 mutant strain, stronger effect = higher value
Procedure, shortened: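 Vehicle-normalised growth inhibition; rad50EPP+ yeast strain, altered in DNA damage repair, compound-treated.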

[3] = NCI Yeast Anticancer Drug Screen. Data for the rad50 strain (AID 155);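 note: 0% = growth of vehicle-only cultures of the same strain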; details: S. cerevisiae rad50 strain growth inhibition, stronger effect = higher value
Procedure, shortened: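 DNA repair mutant yeast, compound exposure, growth read-out; inhibition is taken relative to vehicle.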

[4] = NCI Yeast Anticancer Drug Screen. Data for the mec2-1 strain (AID 157); details: S. cerevisiae mec2-1 strain, stronger effect = higher value
Procedure, shortened: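 Mutant yeast (mec2-1) grown with compound; growth inhibition relative to vehicle control reported.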

[5] = NCI Yeast Anticancer Drug Screen. Data for the rad14 strain (AID 159);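 note: 0% = growth of vehicle-treated control cultures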; details: S. cerevisiae rad14 strain growth inhibition, stronger effect = higher value
Procedure, shortened: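 DNA repair-defective yeast, compound-exposed; % growth inhibition derived by comparison with vehicle-treated controls.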

[6] = NCI Yeast Anticancer Drug Screen. Data for the sgs1 mgt1 strain (AID 161);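 note: 0% = growth of cultures given vehicle only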; details: S. cerevisiae sgs1 mgt1 strain, stronger effect = higher value
Procedure, shortened: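 This yeast growth screen uses a strain with defined DNA-repair lesions; compound-treated growth is compared with vehicle-treated growth.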

[7] = NCI Yeast Anticancer Drug Screen. Data for the CLN2oe strain (AID 163);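 note: 0% = growth of vehicle-only control cultures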; details: S. cerevisiae CLN2oe strain, stronger effect = higher value
Procedure, shortened: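 Compounds are applied to yeast harbouring a defined cell-cycle control change; reduced growth compared with vehicle-treated controls gives the value.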

[8] = NCI Yeast Anticancer Drug Screen. Data for the cln2 rad14 strain (AID 165);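 note: 0% = growth equal to vehicle treated cultures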; details: S. cerevisiae cln2 rad14 strain, stronger effect = higher value
Procedure, shortened: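 Readout is yeast growth inhibition versus vehicle-treated controls, using a strain with cln2 and rad14 alterations exposed to compound.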

[9] = NCI Yeast Anticancer Drug Screen. Data for the bub3 strain (AID 167); details: S. cerevisiae bub3 mutant strain, stronger effect = higher value
Procedure, shortened: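 In this screen, a yeast mutant lacking normal mitotic checkpoint function is challenged with compound. Relative growth versus vehicle gives the inhibition value.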

[10] = NCI Yeast Anticancer Drug Screen. Data for the wt2 strain (AID 169);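 note: 0% = growth of vehicle-treated yeast cultures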; details: S. cerevisiae wt2 strain growth inhibition, stronger effect = higher value
Procedure, shortened: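 Against vehicle-treated controls, the growth of yeast exposed to each compound was compared, and the inhibition was recorded.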

[11] = NCI Yeast Anticancer Drug Screen. Data for the mlh1 strain (AID 171);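 note: 0% = growth of vehicle-treated control cultures of the same strain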; details: S. cerevisiae mlh1 strain growth inhibition, stronger effect = higher value
Procedure, shortened: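 Measured: yeast growth. Reference: vehicle-treated controls. Organism: strain with a defined alteration affecting DNA damage repair or cell cycle control, treated with compound.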

[12] = NCI Yeast Anticancer Drug Screen. Data for the sgs1 strain (AID 173);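 note: 0% = growth of vehicle-only control cultures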; details: S. cerevisiae sgs1 mutant, stronger effect = higher value
Procedure, shortened: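 Each compound was added to cultures of the altered yeast strain. Growth was recorded, and inhibition was derived by comparison with vehicle controls.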

[13] = NCI Yeast Anticancer Drug Screen. Data for the rad18 strain (AID 177); details: S. cerevisiae rad18 mutant growth inhibition, stronger effect = higher value
Procedure, shortened: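 Vehicle-treated cultures served as the baseline for scoring compound-induced growth inhibition in DNA-repair-mutant yeast.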

[14] = NCI Yeast Anticancer Drug Screen. Data for the mlh1 rad18 strain (AID 175); details: S. cerevisiae mlh1 rad18 strain growth inhibition, stronger effect = higher value
Procedure, shortened: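 Genetically defined yeast (DNA repair-deficient) exposed to compounds; growth inhibition determined relative to vehicle.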

[15] = at 5.0 µM (retest, dose inferred, filed as 0.5)
[16] = at 50.0 µM (retest, dose inferred, filed as 5.0)

Measured: growth inhibition

CN(C)c1ccc(/C=C/c2ccnc3ccc4ccccc4c23)cc1
inactive: [1]; at 1.2 µM -6% | [1]; at 3.7 µM -9% | [1]; at 11.0 µM -6% | [1]; at 33.0 µM 34% | [1]; at 100.0 µM 48% | [2]; at 1.2 µM 2% | [2]; at 3.7 µM 8% | [2]; at 11.0 µM 15% | [2]; at 33.0 µM 4% | [2]; at 100.0 µM -14% | [3]; at 1.2 µM -7% | [3]; at 3.7 µM 3% | [3]; [15] 9% | [3]; at 11.0 µM 30% | [3]; at 33.0 µM 67% | [3]; [16] -7% | [3]; at 50.0 µM 69% | [4]; at 1.2 µM -7% | [4]; at 3.7 µM -7% | [4]; [15] -7% | [4]; at 11.0 µM 4% | [4]; [16] -18% | [4]; at 50.0 µM 27.3% | [5]; at 1.2 µM -5% | [5]; at 3.7 µM -4% | [5]; at 11.0 µM 28% | [6]; [15] -2% | [7]; at 1.2 µM -11% | [7]; at 3.7 µM -16% | [7]; at 11.0 µM -15% | [7]; at 33.0 µM 2% | [7]; at 100.0 µM 55% | [8]; [15] -14% | [8]; [16] 22% | [8]; at 50.0 µM 6.65% | [9]; at 1.2 µM -6% | [9]; at 3.7 µM -8% | [9]; [15] -4% | [9]; at 11.0 µM 6% | [9]; [16] 3% | [10]; at 1.2 µM -6% | [10]; at 3.7 µM -5% | [10]; at 11.0 µM 50% | [10]; at 33.0 µM 61% | [10]; at 100.0 µM 51% | [11]; at 1.2 µM -8% | [11]; at 3.7 µM 0% | [11]; at 11.0 µM 45% | [11]; at 33.0 µM 67% | [11]; at 100.0 µM 68% | [12]; at 1.2 µM -3% | [12]; at 3.7 µM 11% | [12]; at 11.0 µM 67% | [12]; at 100.0 µM 68% | [13]; at 1.2 µM 2% | [13]; at 3.7 µM 20%
active: [3]; at 100.0 µM 70% | [4]; at 33.0 µM 82% | [4]; at 100.0 µM 82% | [5]; at 33.0 µM 83% | [5]; at 100.0 µM 80% | [6]; [16] 76% | [6]; at 50.0 µM 91.4% | [9]; at 33.0 µM 83% | [9]; at 50.0 µM 70% | [9]; at 100.0 µM 79% | [12]; at 33.0 µM 77% | [13]; at 11.0 µM 75% | [13]; at 33.0 µM 84% | [13]; at 100.0 µM 75%

CN(C)c1ccc(C(c2ccc(Cl)cc2)c2ccc(N(C)C)cc2)cc1
-52% (inactive) and 97% (active): [8]; [15]
inactive: [1]; at 1.2 µM 0% | [1]; at 3.7 µM 53% | [1]; at 11.0 µM 28% | [2]; at 1.2 µM 3% | [2]; at 3.7 µM 10% | [2]; at 11.0 µM 6% | [2]; at 33.0 µM -2% | [2]; at 100.0 µM 14% | [3]; at 1.2 µM 64% | [4]; at 1.2 µM 31% | [7]; at 1.2 µM -14% | [7]; at 3.7 µM 26% | [7]; at 11.0 µM 26% | [10]; at 1.2 µM -2% | [10]; at 3.7 µM 13% | [10]; at 11.0 µM 17% | [11]; at 1.2 µM 9% | [12]; at 1.2 µM 24%
active: [1]; at 33.0 µM 73% | [1]; at 100.0 µM 86% | [3]; at 3.7 µM 97% | [3]; [15] 91% and 98% | [3]; at 11.0 µM 96% | [3]; at 33.0 µM 89% | [3]; [16] 94% and 99% | [3]; at 50.0 µM 95.7% and 94.5% | [3]; at 100.0 µM 79% | [4]; at 3.7 µM 98% | [4]; [15] 90% and 99% | [4]; at 11.0 µM 97% | [4]; at 33.0 µM 93% | [4]; [16] 93% and 100% | [4]; at 50.0 µM 95% and 94.3% | [4]; at 100.0 µM 86% | [5]; at 1.2 µM 82% | [5]; at 3.7 µM 98% | [5]; at 11.0 µM 98% | [5]; at 33.0 µM 94% | [5]; at 100.0 µM 84% | [6]; [15] 98% | [6]; [16] 94% and 99% | [6]; at 50.0 µM 94.1% and 95.3% | [7]; at 33.0 µM 87% | [7]; at 100.0 µM 78% | [8]; [16] 74% and 99% | [8]; at 50.0 µM 77.9% and 89.7% | [9]; at 1.2 µM 80% | [9]; at 3.7 µM 98% | [9]; [15] 93% and 99% | [9]; at 11.0 µM 97% | [9]; at 33.0 µM 93% | [9]; [16] 91% and 99% | [9]; at 50.0 µM 94.4% and 91.3% | [9]; at 100.0 µM 80% | [10]; at 33.0 µM 86% | [10]; at 100.0 µM 85% | [11]; at 3.7 µM 87% | [11]; at 11.0 µM 73% | [11]; at 33.0 µM 92% | [11]; at 100.0 µM 86% | [12]; at 3.7 µM 91% | [12]; at 11.0 µM 83% | [12]; at 33.0 µM 93% | [12]; at 100.0 µM 85% | [14]; [15] 96% and 98% | [14]; [16] 90% and 99% | [14]; at 50.0 µM 93.4% and 92.8% | [13]; at 1.2 µM 94% | [13]; at 3.7 µM 98% | [13]; at 11.0 µM 97% | [13]; at 33.0 µM 90% | [13]; at 100.0 µM 83%

O=c1oc(C(C(F)(F)F)C(F)(F)F)nc2ccccc12
inactive: [1]; at 1.2 µM 4% | [1]; at 3.7 µM 24% | [1]; at 11.0 µM 20% | [1]; at 33.0 µM 23% | [1]; at 100.0 µM 27% | [2]; at 1.2 µM 22% | [2]; at 3.7 µM 30% | [2]; at 11.0 µM 35% | [2]; at 33.0 µM 43% | [2]; at 100.0 µM 51% | [3]; at 1.2 µM 33% | [3]; at 3.7 µM 27% | [3]; [15] 10% | [3]; at 11.0 µM 25% | [3]; at 33.0 µM 29% | [3]; at 50.0 µM 36.1% | [3]; at 100.0 µM 29% | [4]; at 1.2 µM 13% | [4]; at 3.7 µM 27% | [4]; [15] 7% | [4]; at 11.0 µM 23% | [4]; at 33.0 µM 29% | [4]; at 100.0 µM 34% | [5]; at 1.2 µM 16% | [5]; at 3.7 µM 21% | [5]; at 11.0 µM 26% | [5]; at 33.0 µM 29% | [5]; at 100.0 µM 42% | [6]; [15] -5% | [6]; [16] 12% | [6]; at 50.0 µM 12.7% | [8]; [15] 23% | [8]; [16] 33% | [8]; at 50.0 µM 12.3% | [9]; at 1.2 µM 3% | [9]; at 3.7 µM 13% | [9]; [15] -27% | [9]; at 11.0 µM 20% | [9]; at 33.0 µM -5% | [9]; [16] -6% | [9]; at 50.0 µM 16.6% | [9]; at 100.0 µM 15% | [10]; at 1.2 µM -3% | [10]; at 3.7 µM -5% | [10]; at 11.0 µM -7% | [10]; at 33.0 µM 2% | [10]; at 100.0 µM 32% | [11]; at 1.2 µM 16% | [11]; at 3.7 µM 12% | [11]; at 11.0 µM 17% | [11]; at 33.0 µM 20% | [11]; at 100.0 µM 32% | [12]; at 1.2 µM 26% | [12]; at 3.7 µM 39% | [12]; at 11.0 µM 40% | [12]; at 33.0 µM 43% | [12]; at 100.0 µM 46% | [13]; at 1.2 µM 22% | [13]; at 3.7 µM 15% | [13]; at 11.0 µM 20% | [13]; at 33.0 µM 19% | [13]; at 100.0 µM 30%
active: [3]; [16] 72% | [4]; [16] 83% | [4]; at 50.0 µM 70.2%
